PubChem BioAssay (EPA / NIEHS)
Values joined by “and” are separate entries in the source; they are usually repeats but may differ in a detail not shown here. Equal entries are not always repeated. Results filed as inconclusive are left out. Some structures have more than one record in an assay (separate samples or runs), and their calls can disagree. Active and inactive are the calls of the source. The calls were made as follows, unless noted: active = hit-call score of the fitted dose curve at least 0.9, where 1 is the maximum; inactive = score below 0.9.

Key:
[1] = CCTE_Shafer_MEA_acute_AB: CCTE's Alamar Blue Assay for Cytotoxicity in the Neural Acute Assay, Shafer Lab (AID 2284069; active = hit-call score of the fitted dose curve at least 0.9, where 1 is the maximum;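 also: active compounds lower the viability signal compared with DMSO wells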)
Procedure, shortened: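 Resazurin reduction (CellTiter Blue, 1:6 in fresh medium) read at ex 544/em 590 nm marks viability loss relative to DMSO. Cells: primary rat cortical neuron networks on microelectrode arrays, treated after baseline recording at 13 or 15 days in vitro.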

[2] = CCTE_Shafer_MEA_acute_LDH: CCTE's Lactate Dehydrogenase Assay for Cytotoxicity in the Neural Acute Assay, Shafer Lab (AID 2284086; active = hit-call score of the fitted dose curve at least 0.9, where 1 is the maximum;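 also: active means LDH release rises above DMSO vehicle level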)
Procedure, shortened: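 Cytotoxicity readout: spectrophotometric LDH activity in supernatant of rat primary cortical neurons, post-plating day 13 or 15, sampled after 40 min compound exposure; signal gain relative to DMSO baseline.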

[3] = CCTE_Shafer_MEA_dev_network_spike_duration_std: CCTE's Neural Network Formation Assay for Standard Deviation of Network Spike Duration, Shafer Lab (AID 2284052);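 also: hits are decreases in network spike duration SD versus DMSO vehicle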
Procedure, shortened: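 Network spike duration variability was collapsed across recordings on days 5, 7, 9 and 12 by trapezoidal area-under-curve and fitted downward against DMSO. Cultures were rat cortical neurons on PEI-coated MEA plates, dosed continuously from plating, refed with compound DIV 5/9.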

[4] = CCTE_Shafer_MEA_dev_per_network_spike_spike_number_mean: CCTE's Neural Network Formation Assay for Mean Number of Spikes in a Network Spike, Shafer Lab (AID 2284053);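 as to AC50: fitted as decrease in spikes per network spike relative to DMSO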
Procedure, shortened: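 Mean spike count within each network spike, taken in a 0.05 s window at its peak, was recorded on days 5, 7, 9 and 12 and integrated as trapezoidal area under the curve. Rat cortical cultures on MEA plates received continuous compound from day 0, refreshed at medium changes on DIV 5 and 9.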

[5] = CCTE_Shafer_MEA_dev_per_network_spike_spike_percent: CCTE's Neural Network Formation Assay for Percent of Spikes in a Network Spike, Shafer Lab (AID 2284054)
Procedure, shortened: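 Metric: fraction of spikes falling in a 0.05 s window at network-spike peaks. Recordings were made on days 5, 7, 9 and 12 and collapsed by trapezoidal AUC. Cultures were rat cortical neurons on MEA plates, dosed continuously from plating, re-dosed at media changes.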

[6] = CCTE_Shafer_MEA_dev_AB: CCTE's Alamar Blue Assay for Cytotoxicity in the Neural Network Formation Assay, Shafer Lab (AID 2284083; active = hit-call score of the fitted dose curve at least 0.9, where 1 is the maximum;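 also: resazurin reduction fluorescence as viability of cultured neurons; twelve days of exposure from plating with re-dosing on DIV 5 and 9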)
Procedure, shortened: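 Resazurin fluorescence, relative to DMSO, gauges viability after twelve days of exposure that began at plating of rat cortical neurons (1.5 x 10^5 cells/well, 48-well MEA); treatment renewed with full medium exchange on DIV 5 and 9.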

[7] = CCTE_Shafer_MEA_dev_mutual_information_norm: CCTE's Neural Network Formation Assay for Mutual Information Normalization, Shafer Lab (AID 2284091);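 as to AC50: mutual information between electrodes summarised as area under curve across four recording days; potency is for a decrease in mutual information relative to DMSO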
Procedure, shortened: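 Shared information across electrodes, tracked on days 5, 7, 9 and 12 of network development and collapsed as trapezoidal area under the curve. Rat cortical cultures were treated continuously from plating, with treatment renewed at feeds on DIV 5 and 9; DMSO baseline, negative-direction fit.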

[8] = CCTE_Shafer_MEA_dev_correlation_coefficient_mean: CCTE's Neural Network Formation Assay for Mean Correlation Coefficient, Shafer Lab (AID 2284093);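 as to AC50: well mean pairwise spike train correlation integrated as AUC over recording days 5 to 12; potency fitted for loss of correlation relative to DMSO vehicle wells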
Procedure, shortened: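 Primary rat cortical neurons on PEI-coated 48-well MEA plates (16 electrodes/well) were exposed from plating day 0 through DIV12, with compound renewed at DIV5 and 9. Pairwise spike correlations were averaged per well; trapezoidal AUC across DIV5, 7, 9, 12.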

[9] = IUF_NPC1b_proliferation_BrdU_72hr: Leibniz Research Institute for Environmental Medicine (IUF) 72-hour Neural Progenitor Cell Bromodeoxyuridine (BrdU) Proliferation Assay (NPC1b) (AID 2284207)
Procedure, shortened: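 Human fetal cortex-derived (GW 16-19) neural progenitor spheres, 0.25-0.35 mm, one per well in EGF/FGF proliferation medium, exposed to compound for 72 h at 37C, pH 7.2-7.6. BrdU incorporation over the final 16 h read by luminescence ELISA, relative to DMSO.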

[10] = CCTE_Mundy_HCI_Cortical_Synap_Neur_Matur_NeuriteSpotCountPerNeuriteLength: CCTE's Synaptogenesis and Neurite Maturation Assay in rat cortical cells for Neurite Spot Count per Neurite Length, Mundy Lab (AID 2284210)
Procedure, shortened: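 Synaptophysin spots per unit neurite length, measured by automated imaging of MAP2/synaptophysin/Hoechst-stained neurons. Cultures from rat cortex received chemical at DIV 7 with media change through DIV 12; glial growth arrested by AraC at DIV 5; DMSO baseline.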

[11] = CCTE_Mundy_HCI_Cortical_NOG_NeuriteCount: CCTE's Neurite Outgrowth Assay in rat cortical cells for Neurite Count, Mundy Lab (AID 2284212);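 also: cells fixed about two days after chemical exposure began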
Procedure, shortened: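 Rat cortical primary cells; compound added 2 h post-plating, 1/10 dilution of working solution. Anti-betaIII-tubulin/AF488 ICC; ArrayScan neurite count vs DMSO.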

[12] = CCTE_Mundy_HCI_Cortical_NOG_NeuriteLength: CCTE's Neurite Outgrowth Assay in rat cortical cells for Neurite Length, Mundy Lab (AID 2284213);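 as to AC50: neurites imaged about 48 to 50 h after chemical exposure began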
Procedure, shortened: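 First, rat primary cortical cells were plated and, 2 h later, given test chemical as a 1/10 dilution. Finally, βIII-tubulin immunostaining enabled automated imaging of neurite length.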

[13] = CCTE_Mundy_HCI_Cortical_Synap_Neur_Matur_NeuriteLength: CCTE's Synaptogenesis and Neurite Maturation Assay in rat cortical cells for Neurite Length, Mundy Lab (AID 2284214)
Procedure, shortened: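 DMSO-normalised neurite length, from high-content imaging of anti-MAP2-stained rat cortical cells fixed at DIV 12. Glia were suppressed with AraC (DIV 5) before chemical exposure from DIV 7.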

[14] = CCTE_Mundy_HCI_Cortical_Synap_Neur_Matur_NeuriteSpotCountPerNeuron: CCTE's Synaptogenesis and Neurite Maturation Assay in rat cortical cells for Neurite Spot Count per Neuron Count, Mundy Lab (AID 2284215)
Procedure, shortened: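 Rat primary cortical cells received AraC at DIV 5, then chemicals with a media change at DIV 7, and were fixed at DIV 12. Synaptophysin puncta on MAP2-stained neurites per neuron were counted by high-content imaging, fitted relative to DMSO.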

[15] = UKN2_HCS_IMR90_neural_migration: University of Konstanz (UKN) Leist Lab Neural Crest Cell Migration Assay in human induced IMR90 Pluripotent Stem Cells (UKN2) (AID 2284204); conditions: actives raise or lower the signal
Procedure, shortened: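 High-content imaging of calcein-AM and Hoechst stained cells quantifies migration into a stopper-defined gap after 24 h compound exposure. Neural crest cells from IMR90 iPSC migrated 24 h in EGF/FGF N2-S medium before dosing; DMSO baseline.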

DIO3 (gene 1735) = experiment: CCTE_GLTED_hDIO3: CCTE's human Deiodinase 3 (DIO3) Inhibition Assay, Great Lakes Toxicology and Ecology Division (GLTED) Lab (AID 2284055; active = hit-call score of the fitted dose curve at least 0.9, where 1 is the maximum;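 as to AC50: potency is for inhibition seen as loss of released iodide signal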)
Procedure, shortened: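 Steps: incubate adenovirus-produced hDIO3 with chemical for 3 hours; detect freed iodide via cerium-arsenic Sandell-Kolthoff colorimetry; compare with DMSO baseline.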

[16] = TAMU_PeakParms_SingleDonor1434_Chronotropy: Texas A&M University (TAMU) 1.5-hr Human Induced Pluripotent Stem Cell (iPSC)-derived Cardiomyocytes Calcium (Ca+2) Flux Assay for Cardiotoxicity: Chronotropy (changes in peak frequency) (AID 2284217); conditions: actives raise or lower the signal
Procedure, shortened: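 Beat rate, as mean Ca2+-flux peak frequency, was read from donor 1434 iPSC cardiomyocytes 90 min after exposure to 0.2–100 uM test chemical (0.5% DMSO). Wells that stopped beating were excluded; EC05 from bidirectional DMSO-referenced fitting.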

Measured: AC50

c1ccc(N=Nc2ccccc2)cc1
inactive: [1] | [2]

N#CC(Br)Br
inactive: [1] | [2]

O=C(N[C@H](c1ccccc1)[C@@H]1CN2CCC1CC2)c1c(Cl)ccc(C(F)(F)F)c1Cl
inactive: [1] | [2]

[O-][Cl+]O
active: [9] 2.18 µM
inactive: [3] | [4] | [5] | [6] | [7] | [8] | [10] | [11] | [12] | [13] | [14]

COP(=S)(OC)SCN1C(=O)c2ccccc2C1=O
inactive: [3] | [4] | [5] | [6] | [7] | [8] | [15] | [10] | [11] | [12] | [13] | [14]
active: [4] 31.8 µM | [5] 20.2 µM | [6] 31.7 µM | [7] 22.7 µM | [8] 19 µM | [9] 0.499 µM

ClCCOCCCl
inactive: DIO3 (gene 1735) | [1] | [2]

CCNS(=O)(=O)C(F)(F)C(F)(F)C(F)(F)C(F)(F)C(F)(F)C(F)(F)C(F)(F)C(F)(F)F
inactive: [3] | DIO3 (gene 1735)
active: [4] 4.54 µM and 2.66 µM | [5] 6.71 µM and 4.93 µM | [6] 15 µM and 7.67 µM | [7] 2.98 µM and 2.72 µM | [8] 2.98 µM and 4.98 µM

CNC(=O)Oc1cccc2c1OC(C)(C)C2
inactive: [3] | [4] | [5] | [6] | [7] | [8] | [15] | [9] | [10] | [11] | [12] | [13] | [14]
active: [4] 49.6 µM | [6] 49.6 µM

CC(C)(O)c1cnn2c(-c3ccc(F)c(-c4c(F)cccc4C#N)c3)cnc2n1
active: [5] 10 µM | [7] 0.191 µM
inactive: [3] | [4] | [1] | [6] | [2] | [8]

ClC1=C(Cl)[C@]2(Cl)[C@H]3[C@H]([C@@H]4C=C[C@H]3C4)[C@@]1(Cl)C2(Cl)Cl
active: [4] 1.98 µM | [5] 7.67 µM | [6] 7.93 µM | [7] 0.909 µM | [8] 1.99 µM
inactive: [3] | [2] | [16]

O=C(Oc1ccc(Br)cc1)N1CCN2CCC1CC2
inactive: [2]

CC(C)COC(=O)c1ccccc1C(=O)OCC(C)C
active: [4] 13.6 µM | [5] 23.1 µM | [6] 24.8 µM | [7] 22.2 µM | [8] 13.9 µM | [10] 87.9 µM | [13] 80.2 µM | [14] 77.8 µM
inactive: [3] | [1] | [2] | [15] | [9] | [11] | [12]

Cc1cc(N=Nc2ccccc2C)ccc1N
inactive: [1] | [2]

Oc1ccc2ccc3cccc4ccc1c2c34
active: DIO3 (gene 1735) 61.4 µM

CN(C)[C@@H]1C(=O)C(C(N)=O)=C(O)[C@@]2(O)C(=O)C3=C(O)c4c(O)cccc4[C@@](C)(O)[C@H]3C[C@@H]12
active: DIO3 (gene 1735) 79.8 µM
inactive: [3] | [4] | [5] | [6] | [7] | [8] | [10] | [11] | [12] | [13] | [14]

C[N+](C)(C)CC1CO1 (stereo not given)
inactive: [1] | [2]

ClC1=C(Cl)C2(Cl)C3C(Cl)C=CC3C1(Cl)C2(Cl)Cl (stereo not given)
inactive: [1] | [2] | [10] | [16]
active: [3] 744 nM | [4] 2.98 µM | [5] 1.4 µM | [6] 0.937 µM | [7] 1.52 µM | [8] 1.97 µM | [11] 17.6 µM | [12] 22.5 µM | [13] 13.4 µM | [14] 10.5 µM

Cc1ccc(N)c(N)c1
inactive: [1] | [2]

Clc1ccc(C(c2ccc(Cl)cc2)C(Cl)(Cl)Cl)cc1
inactive: [1] | [2] | [16]
active: [3] 1.98 µM and 8.91 µM | [4] 6.95 µM and 5.75 µM | [5] 3.02 µM and 4.15 µM | [6] 3.88 µM and 8.94 µM | [7] 971 nM and 2.52 µM | [8] 3 µM and 4.07 µM
